Here are results for 8 molecules from PubChem BioAssay (NCI).

This is part of a sample that, as a whole, favours compounds with a hit. Of some 83,000 tested, about 20% had one in any assay.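 48-hour exposure, single concentration, 96-well plates; percent growth endpoint where 0 means no net growth. Active: below 10.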 A number with no mark means an inactive call. The source made the active and inactive calls.

Test systems include HCT-15 colon; HT29 colon; SNB-75 CNS; SNB-19 CNS; U251 CNS; PC-3 prostate; SK-MEL-5 melanoma; UACC-62 melanoma; LOX IMVI melanoma; SK-MEL-28 melanoma; SK-MEL-2 melanoma; EKVX NSCLC; SN12C renal; UO-31 renal; TK-10 renal; ACHN renal; CAKI-1 renal; A498 renal; CCRF-CEM leukemia; MOLT-4 leukemia.
Common to all, as to assay: NCI-60 one-dose screen, 48 h (100 = growth as untreated, 0 = no growth, -100 = all killed)
Holding throughout (details): 10 µM unless noted

With `Nc1c(S(=O)(=O)O)cc2c3c(cccc13)C(=O)OC2=O`, the growth in the assay on HCT-15 colon is 95.9%; in the assay with HT29 colon it was 106%; with SNB-75 CNS it was 79.2%; with SNB-19 CNS, 99.7%; with U251 CNS, 97.8%; with PC-3 prostate it was 106%. Moreover, the growth in the assay with SK-MEL-5 melanoma was 102%; in the assay with UACC-62 melanoma it was 97.8%; in the assay on LOX IMVI melanoma it was 94.3%; with SK-MEL-28 melanoma, 115%; in the assay with SK-MEL-2 melanoma, 51%; in the assay with EKVX NSCLC, 91.5%. The growth was 98.9% in the assay on SN12C renal; 86.7% with UO-31 renal; 127% in the assay on TK-10 renal; 95.2% with ACHN renal; 79.9% in the assay with CAKI-1 renal; 106% with A498 renal. In addition, the values for the growth with CCRF-CEM leukemia and in the assay with MOLT-4 leukemia were 102% and 88.9%, respectively.

As for `COCc1cnccc1NC1CCCCCC1`, the growth was 107% in the assay with HCT-15 colon; 90.7% with HT29 colon; 98.1% in the assay on SNB-75 CNS; 104% in the assay with SNB-19 CNS; 103% in the assay with U251 CNS; 98.1% in the assay on PC-3 prostate. Moreover, the growth is 101% with SK-MEL-5 melanoma; 98.7% in the assay on UACC-62 melanoma; 100% with LOX IMVI melanoma; 110% in the assay on SK-MEL-28 melanoma; 107% in the assay with SK-MEL-2 melanoma; 102% in the assay on EKVX NSCLC. Also, the growth in the assay with SN12C renal is 99.4%; in the assay on UO-31 renal, 86.3%; in the assay with TK-10 renal, 94.1%; with ACHN renal, 108%; in the assay on CAKI-1 renal it was 94.4%; in the assay with A498 renal, 84.4%. The growth is 101% in the assay on CCRF-CEM leukemia and 94.4% in the assay on MOLT-4 leukemia.

Take `N#C/C(=C\c1c(-c2ccccc2)[nH]c2ccccc12)C(=O)c1ccc(Cl)cc1`: the growth in the assay on HCT-15 colon was 31.1%; with HT29 colon, 17.3%; with SNB-75 CNS it was -4.21% (active); with SNB-19 CNS, 55.3%; with U251 CNS it was 18.6%; in the assay on PC-3 prostate it was 32.9%. Moreover, the growth in the assay with SK-MEL-5 melanoma was 1.79% (active); in the assay on UACC-62 melanoma, 28.6%; in the assay on LOX IMVI melanoma it was 44.4%; in the assay on SK-MEL-28 melanoma, 50.9%; with SK-MEL-2 melanoma, 74.6%; in the assay with EKVX NSCLC it was 48.8%. Besides, the growth in the assay on SN12C renal was 66.7%; in the assay with UO-31 renal it was 47.3%; in the assay on TK-10 renal it was 68.3%; in the assay with ACHN renal, 48.9%; in the assay on CAKI-1 renal, 59.6%; in the assay on A498 renal, -3.53% (active). In addition, the growth was 2.19% (active) with CCRF-CEM leukemia and 45.9% with MOLT-4 leukemia.

Regarding `O=C(C[n+]1cccc2ccccc21)c1ccc(O)c(O)c1`, the growth with HCT-15 colon was 20.8%; in the assay with HT29 colon it was 40.7%; in the assay on SNB-75 CNS it was 66%; in the assay on SNB-19 CNS, 74.5%; with U251 CNS, 91.1%; in the assay with PC-3 prostate it was 69.9%. Further, the growth with SK-MEL-5 melanoma is 82.7%; in the assay on UACC-62 melanoma it was 69.7%; in the assay with LOX IMVI melanoma, 28.3%; in the assay with SK-MEL-28 melanoma, 84.7%; in the assay with SK-MEL-2 melanoma it was 90.8%; in the assay with EKVX NSCLC, 76.8%. The growth is 72.4% in the assay on SN12C renal; 50.6% with UO-31 renal; 39% with TK-10 renal; 23.7% in the assay with ACHN renal; 83.6% in the assay on CAKI-1 renal; 88.4% in the assay with A498 renal. Moreover, the growth in the assay with CCRF-CEM leukemia is -13.8% (active); in the assay with MOLT-4 leukemia it was 6.56% (active).

`CCNc1nc2ccc(Nc3ccnc4cc(Cl)ccc34)cc2[nH]1`: the growth is 89.8% in the assay with HCT-15 colon; 51.1% in the assay with HT29 colon; 87.3% in the assay with SNB-75 CNS; 84.8% in the assay on SNB-19 CNS; 75.2% in the assay on U251 CNS; 63.9% in the assay on PC-3 prostate. Also, the growth in the assay on SK-MEL-5 melanoma was 82.6%; in the assay on UACC-62 melanoma, 92.5%; with LOX IMVI melanoma, 70.6%; in the assay on SK-MEL-28 melanoma it was 99.5%; with SK-MEL-2 melanoma, 103%; with EKVX NSCLC it was 89.9%. Also, the growth is 75.3% with SN12C renal; 84.9% with UO-31 renal; 99.4% in the assay on TK-10 renal; 103% in the assay with ACHN renal; 98.9% in the assay with CAKI-1 renal; 42.8% in the assay with CCRF-CEM leukemia.

With `O=C(Cn1c[n+](CC(=O)c2ccc(-c3ccccc3)cc2)c2ccccc21)Nc1cccc2cccnc12`, the growth is 95.9% in the assay on HCT-15 colon; 7.47% (active) with HT29 colon; -6.7% (active) in the assay with SNB-75 CNS; 7.73% (active) in the assay with SNB-19 CNS; 20.6% with U251 CNS; 12.9% with PC-3 prostate. For the same molecule, the growth in the assay on SK-MEL-5 melanoma is -35.1% (active); in the assay with UACC-62 melanoma, -32.3% (active); in the assay with LOX IMVI melanoma, -45.5% (active); in the assay with SK-MEL-28 melanoma, 21.2%; in the assay with SK-MEL-2 melanoma, 19.4%; with EKVX NSCLC it was 47.6%. The growth in the assay on SN12C renal was 14.9%; with UO-31 renal it was 67.9%; in the assay with TK-10 renal, 88.5%; with ACHN renal it was 90.1%; with CAKI-1 renal it was 44.8%; with CCRF-CEM leukemia, 10.5%. Also, in the assay on MOLT-4 leukemia, the growth was 11.4%.

Regarding `CNC(=O)c1cccc(Cn2nc(C)c(NC(=O)c3ccc(COc4ccc(C(F)(F)F)cc4C)cc3)c2C)n1`, the growth in the assay on HCT-15 colon is 49.4%; in the assay with HT29 colon, 42%; in the assay on SNB-75 CNS, 80.9%; in the assay on SNB-19 CNS, 47.8%; in the assay on U251 CNS, 44.7%; in the assay with PC-3 prostate it was 34.6%. Besides, the growth in the assay on SK-MEL-5 melanoma is -6.19% (active); in the assay with UACC-62 melanoma it was 63%; with LOX IMVI melanoma, 55.2%; in the assay on SK-MEL-28 melanoma it was 70.5%; in the assay with SK-MEL-2 melanoma, 50.5%; in the assay on EKVX NSCLC, 37.5%. The growth with SN12C renal is 59.8%; in the assay with UO-31 renal, 50.8%; in the assay on TK-10 renal, 56.2%; in the assay on ACHN renal, 54.9%; with CAKI-1 renal, 46.4%; in the assay on CCRF-CEM leukemia, 60.2%. Moreover, in the assay on MOLT-4 leukemia, the growth was 29.6%.

In the case of `C=C1C(=O)O[C@H]2[C@H]1CC/C(COC(=O)NCc1c[nH]c3ccc(Cl)cc13)=C\CC[C@@]1(C)O[C@@H]21`, the growth in the assay on HCT-15 colon is -60.2% (active); in the assay on HT29 colon, -78.8% (active); in the assay on SNB-75 CNS, -6.74% (active); in the assay with SNB-19 CNS, 32.3%; in the assay on U251 CNS, -3.11% (active); in the assay on PC-3 prostate it was 9.72% (active). The growth was -17.6% (active) in the assay on SK-MEL-5 melanoma; -73.8% (active) in the assay on UACC-62 melanoma; -76.3% (active) in the assay on LOX IMVI melanoma; -63% (active) with SK-MEL-28 melanoma; -6.51% (active) with SK-MEL-2 melanoma; -22.4% (active) in the assay with EKVX NSCLC. The growth is -60.1% (active) in the assay on SN12C renal; -99.6% (active) with UO-31 renal; -53.9% (active) with TK-10 renal; -98% (active) in the assay on ACHN renal; -96.4% (active) in the assay on CAKI-1 renal; -11.1% (active) in the assay on CCRF-CEM leukemia. The growth in the assay on MOLT-4 leukemia was 3.46% (active).
